Experiment [1] can be described thus: Primary fluorescence-based thiol-reactive (MSTI) qHTS assay for identification of artifact compounds. (AID 1845221). Also: nearly all actives have a fitted effect of over 65% in size. Also: potency is read from the fitted curve at half-maximal effect.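 As to activity change, negative = thiol reactive: series mostly up to about 54 µM; thiol-reactive compounds lower the probe fluorescence signal.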 Put shortly: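 A multi-concentration qHTS design tested compounds against 4 uM MSTI, pH 7.4 phosphate-buffered saline. Plates were protected from light for 1 h at room temperature before imaging fluorescence.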
In experiment [2] the test system is Nanoluciferase (engineered Oplophorus gracilirostris luciferase). Put plainly: Primary Nanoluciferase (NLuc) qHTS assay for identification of artifact compounds. (AID 1845222). Also: potency is read from the fitted curve at half-maximal effect. Put shortly: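 Luminescence read-out of secreted NLuc in S16 cell conditioned medium (1:55); compounds tested with 15 min RT preincubation, then Nano-Glo substrate 1:100, 5 min. % inhibition vs no-enzyme and DMSO controls, 4-parameter Hill fit.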

A short description of experiment [3]: Primary redox qHTS assay for identification of artifact compounds. (AID 1845223).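 Also: 0% = DMSO and 100% = reference compound.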 Put shortly:
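Redox-cycling detection via DTT (250 uM final) oxidation coupled to Amplex Red (25 uM)/HRP (250 mU/mL) in HBSS. 15 min preincubation plus 30 min after DTT, room temperature. Ex/Em 525/598 nm; 4-parameter Hill fit against DMSO and 10 uM DA3003.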

The target in experiment [4] is Cytochrome P450 2D6 (Homo sapiens) (UniProt P10635). The experiment in a line: qHTS for inhibitors of CYP2D6 against the NCATS DSHEA and TCM libraries (AID 1919972). Also: % is scaled to controls: 0 for no effect and ±100 for the full control effect. Put shortly:
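CYP2D6 enzyme with pro-luciferin substrate in manufacturer buffer (typically 100 mM KPO4), preincubated 15 min RT with substances (most at 19.5 nM upward); NADPH regeneration system (1x) started 30–45 min RT reaction; P450-Glo luminescence read after 30 min; quinidine as intraplate control.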

The target of experiment [5] is Cytochrome P450 2C9 (Homo sapiens) (UniProt P11712). The experiment in a line: qHTS for inhibitors of CYP2C9 against the NCATS DSHEA and TCM libraries (AID 1919973).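 Also: luminogenic pro-luciferin CYP2C9 substrate turned into luciferin with NADPH regeneration; series mostly up to about 34 µM; % is scaled to controls: 0 for no effect and ±100 for the full control effect.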 Put shortly: (§1)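 Concentration-response screening with isoform-matched pro-luciferin substrates. The CYP reaction was initiated by NADPH regenerating solution and ran 30-45 min in darkness at room temperature.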

Experiment [6] has as its target Cytochrome P450 2C19 (Homo sapiens) (UniProt P33261). Put plainly: qHTS for inhibitors of CYP2C19 against the NCATS DSHEA and TCM libraries (AID 1919974).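 Also: luminescence from luciferin released by CYP2C19 oxidation of a pro-luciferin substrate; % is scaled to controls: 0 for no effect and ±100 for the full control effect.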 Put shortly:
as §1

A short description of experiment [7]: KB-3-1 P-gp reporter qHTS against the NCATS DSHEA and TCM libraries (AID 1919975). Also: 0% is about no effect. Put shortly: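 Cell viability by CellTiter-Glo luminescence following ~72 h compound exposure (concentration-response). Uses parental, non-P-gp-overexpressing KB-3-1 line, 500 cells/well in DMEM/10% FBS, attached ~4 h before dosing.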
Experiment [8] addresses Cytochrome P450 1A2 (Homo sapiens) (UniProt P05177). Put plainly: qHTS for inhibitors of CYPIA2 against the NCATS DSHEA and TCM libraries (AID 1919976).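 Also: light from luciferin formed by CYP1A2 from a pro-luciferin substrate; series mostly up to about 37 µM; % is scaled to controls: 0 for no effect and ±100 for the full control effect.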 Put shortly: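 Enzyme and pro-luciferin substrate, or substrate alone as no-enzyme background, are pre-incubated with test samples for 15 min at room temperature. NADPH regeneration system (1x final) initiates a 30-45 min dark reaction; luciferase detection reagent follows before luminescence reading.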

The nature of experiment [9]: qHTS Counterscreen for compound interference against the NCATS DSHEA and TCM libraries (AID 1919978).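 Also: compounds preincubated with 1 µM D-luciferin or buffer before detection reagent; % of control where 0% means no effect.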 Conditions: firefly luciferase detection reagent interference, luminescence. Put shortly:
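With 1 uM D-luciferin or phosphate buffer only, compounds at final 19.5 nM–39.8 uM were incubated for 15 min at room temperature. Luciferase detection reagent was then added, and luminescence was measured after a further 30 min at room temperature.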

Values without a mark were called inactive. Inconclusive results are not listed. Activity calls are given as the source filed them. Calls follow the shape of the dose curve; as a rule, active = well fitted curve in the direction sought with a large enough effect; inconclusive = small, poorly fitted or top-dose-only effect, or another doubt; inactive = no such curve, though single readings can be large; an effect the other way counts as inactive or inconclusive.

Sequence of Cytochrome P450 2C19 (Homo sapiens) (P33261 whole entry, looked up): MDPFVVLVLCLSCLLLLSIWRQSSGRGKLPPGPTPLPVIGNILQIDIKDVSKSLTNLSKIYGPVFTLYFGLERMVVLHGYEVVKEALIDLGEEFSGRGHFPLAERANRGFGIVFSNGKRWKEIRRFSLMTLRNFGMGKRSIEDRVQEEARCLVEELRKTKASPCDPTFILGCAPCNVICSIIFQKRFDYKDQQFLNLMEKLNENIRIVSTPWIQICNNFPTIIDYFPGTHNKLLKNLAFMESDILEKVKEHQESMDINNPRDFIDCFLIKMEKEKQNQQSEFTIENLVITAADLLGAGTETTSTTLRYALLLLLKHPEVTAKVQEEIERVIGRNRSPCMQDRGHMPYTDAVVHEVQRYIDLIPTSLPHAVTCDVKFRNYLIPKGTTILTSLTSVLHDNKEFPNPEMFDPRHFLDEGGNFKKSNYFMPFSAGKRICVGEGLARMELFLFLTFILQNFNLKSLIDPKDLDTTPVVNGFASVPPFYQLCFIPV
Sequence of Cytochrome P450 1A2 (Homo sapiens) (P05177 whole entry, looked up): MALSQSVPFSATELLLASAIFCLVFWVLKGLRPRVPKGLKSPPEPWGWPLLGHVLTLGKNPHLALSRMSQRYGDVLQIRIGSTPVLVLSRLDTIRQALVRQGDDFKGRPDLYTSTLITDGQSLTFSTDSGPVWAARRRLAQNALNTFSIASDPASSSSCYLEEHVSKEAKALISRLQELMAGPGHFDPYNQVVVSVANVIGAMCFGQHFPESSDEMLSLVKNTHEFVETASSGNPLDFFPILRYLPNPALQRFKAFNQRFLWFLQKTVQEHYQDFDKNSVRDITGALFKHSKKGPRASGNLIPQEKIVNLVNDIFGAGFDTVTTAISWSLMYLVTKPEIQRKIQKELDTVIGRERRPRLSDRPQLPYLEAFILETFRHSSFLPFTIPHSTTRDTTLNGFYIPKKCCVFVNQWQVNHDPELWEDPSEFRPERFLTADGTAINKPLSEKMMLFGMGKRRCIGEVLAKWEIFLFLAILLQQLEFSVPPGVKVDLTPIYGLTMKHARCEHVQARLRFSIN
Sequence of Cytochrome P450 2D6 (Homo sapiens) (P10635 whole entry, looked up): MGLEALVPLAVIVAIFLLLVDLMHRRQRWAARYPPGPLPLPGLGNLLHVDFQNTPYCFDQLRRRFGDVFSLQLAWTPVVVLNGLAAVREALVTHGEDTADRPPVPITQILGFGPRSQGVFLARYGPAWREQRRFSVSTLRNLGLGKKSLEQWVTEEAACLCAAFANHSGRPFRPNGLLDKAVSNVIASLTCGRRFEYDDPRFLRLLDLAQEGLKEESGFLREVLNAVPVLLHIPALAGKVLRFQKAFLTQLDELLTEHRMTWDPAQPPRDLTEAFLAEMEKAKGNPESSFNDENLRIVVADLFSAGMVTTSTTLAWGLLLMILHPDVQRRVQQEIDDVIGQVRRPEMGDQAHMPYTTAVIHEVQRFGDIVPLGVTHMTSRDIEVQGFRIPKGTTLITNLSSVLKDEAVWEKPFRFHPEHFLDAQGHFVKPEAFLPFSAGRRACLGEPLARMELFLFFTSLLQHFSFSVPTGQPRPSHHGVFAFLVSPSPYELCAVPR
Sequence of Cytochrome P450 2C9 (Homo sapiens) (P11712 whole entry, looked up, canonical isoform): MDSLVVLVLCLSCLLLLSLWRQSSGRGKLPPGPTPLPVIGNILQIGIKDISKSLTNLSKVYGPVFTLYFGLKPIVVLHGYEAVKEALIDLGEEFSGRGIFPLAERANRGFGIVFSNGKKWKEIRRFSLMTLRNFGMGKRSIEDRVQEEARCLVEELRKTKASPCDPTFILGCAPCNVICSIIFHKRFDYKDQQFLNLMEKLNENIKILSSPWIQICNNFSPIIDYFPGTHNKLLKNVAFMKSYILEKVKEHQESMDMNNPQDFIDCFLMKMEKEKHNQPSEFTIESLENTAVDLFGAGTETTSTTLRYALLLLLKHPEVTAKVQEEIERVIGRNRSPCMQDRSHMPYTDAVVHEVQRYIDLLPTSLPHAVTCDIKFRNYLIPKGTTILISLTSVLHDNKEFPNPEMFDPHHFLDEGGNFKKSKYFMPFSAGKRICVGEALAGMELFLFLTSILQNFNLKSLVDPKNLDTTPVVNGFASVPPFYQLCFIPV

Turning to `CC1=C2[C@@H]([C@H](C)CC[C@H]2/C=C(\C)C(=O)O)[C@H](O)C1`, the Potency entry in experiment [1], in [2] and in [3] was “inactive” each time.

`CC1(C)CC[C@]2(C(=O)O)CC[C@]3(C)C(=CCC4[C@@]5(C)C[C@@H](O)[C@H](O)C(C)(C)C5CC[C@]43C)[C@@H]2[C@@H]1O` (stereo not given in full): the Potency result in [1], in experiment [2] and in experiment [3] was “inactive” in each case.

As for `CN1CCC(c2c[nH]c3ccc(NC(=O)c4ccc(F)cc4)cc23)CC1`, the Potency entry in experiment [1], in [2] and in experiment [3] was “inactive” each time.

On to `CCC[C@@H]1C[C@@H](C(=O)N[C@@H]([C@H]2O[C@H](SC)[C@H](O)[C@@H](O)[C@@H]2O)[C@@H](C)O)N(C)C1`, for which the Potency result in experiment [1] and in experiment [3] was “inactive” each time.

Turning to `C=C1CC23CC1(O)CCC2C1=CC2OC(=O)C(C)(C2O)C1C3C(=O)O` (stereo not given), the Potency result in experiment [1] and in experiment [3] was “inactive” each time.

As for `CC/C=C/CC1=C(CCCCCCCC(=O)O)CCC1=O`, the Potency result in [1] and in [3] was “inactive” each time.

Take `CCOc1c2c(c(OCC)c3ccccc13)C(=O)N(c1ccc(CC(=O)NS(=O)(=O)c3ccccc3)cc1)C2`: the Potency entry in [1] and in experiment [3] was “inactive” in each case. The Potency in experiment [2] was 12 µM (active).

On to `CCOc1cc2ncc(C#N)c(Nc3ccc(OCc4ccccn4)c(Cl)c3)c2cc1NC(=O)/C=C/CN(C)C`, for which the Potency entry in [1] and in experiment [3] was “inactive” throughout.

For `CC1NC(=O)C(Cc2c[nH]c3ccccc23)NC1=O` (stereo not given), the Potency entry in experiment [1] and in experiment [3] was “inactive” throughout.

As to `CC(=O)OC[C@@]12[C@@H](OC(C)=O)C[C@@H](C)[C@](C)([C@@H]3C[C@H]4C=CO[C@H]4O3)[C@H]1CCC[C@]21CO1`, the Potency result in experiment [1], in experiment [2] and in experiment [3] was “inactive” each time.

In the case of `C[C@@H]1CC[C@]2(C)C(C[C@@H](O)[C@H](O)[C@]23CO3)[C@@]1(C)CCc1ccoc1` (stereo not given in full), the Potency result in experiment [1] and in experiment [3] was “inactive” each time.

As to `CNC(=O)c1ccc2cc([C@@]3(O)CCn4cncc43)ccc2c1`, the Potency entry in experiment [1], in [2] and in [3] was “inactive” each time.

Turning to `O=C(O)C[C@@H](NC(=O)c1cc(-c2ccc(-c3ccncc3)cc2)cs1)c1ccccc1`, the Potency entry in [1] and in experiment [3] was “inactive” in each case.

On to `COc1ccc(C)c2sc(NC(=O)c3ccncc3)nc12`, for which the Potency result in experiment [1], in experiment [2] and in experiment [3] was “inactive” throughout.

In the case of `CCOc1nc2cccc(C(=O)OCc3oc(=O)oc3C)c2n1Cc1ccc(-c2ccccc2-c2noc(O)n2)cc1`, the Potency entry in [1] and in experiment [3] was “inactive” each time.

Consider `O=C(O)c1cnn(-c2nc3cc(OC(F)(F)F)c(Cl)cc3[nH]2)c1`, for which the Potency result in experiment [1] and in experiment [3] was “inactive” in each case.

For `Cc1ccc(Sc2cncc3sc(C(N)=O)cc23)cc1`, the Potency entry in [1], in experiment [2] and in experiment [3] was “inactive” in each case.

In the case of `C[C@@H]1CC[C@]2(C(=O)O)CC[C@]3(C)C(=CCC4[C@]5(C)C(CC[C@]43C)C(C)(C)[C@@H](O)[C@H](O)[C@@H]5O)C2[C@]1(C)O` (stereo not given in full), the Potency result in [1] and in [3] was “inactive” each time.

With `CON(C)C(=O)N1N=C(c2cc(F)ccc2F)S[C@@]1(CCCN)c1ccccc1`, the Potency result in experiment [1] and in experiment [3] was “inactive” each time.

Regarding `CC1CC(O)CC(C)(C)C1(O)CCO` (stereo not given), the Potency result in experiment [1], in [2] and in [3] was “inactive” in each case.

With `CC1OC(O[C@H]2[C@@H](O)C[C@@]3(C)C([C@H](O)C[C@]4(C)C3CC=C3C5CC(C)(C)CC[C@]5(C(=O)OC5OC(CO)C(O)C(O)C5OC5OCC(OC6OCC(OC7OCC(O)C(O)C7O)C(O)C6O)C(OC6OCC(O)(CO)C6O)C5O)CC[C@]34C)[C@]2(C)CO)C(O)C(O)C1O` (stereo not given in full), the activity change, negative = thiol reactive in experiment [1] is 280% [at 11.5 µM]. For the same compound, the redox activity (% of DA3003) in [3] is 1.03% [at 11.5 µM].

As to `CC1CCC2C(C)(C)CC(C)(CO)C2(O)C1C(=O)O` (stereo not given), the Potency entry in experiment [1] and in [3] was “inactive” each time.

For `CC1CCC2(O1)C(C)(C)CC(O[C@@H]1O[C@H](CO[C@@H]3OC[C@](O)(CO)[C@H]3O)[C@@H](O)[C@H](O)[C@H]1O)CC2(C)O` (stereo not given in full), the Potency in experiment [1] is 13 µM (active). Also, the Potency entry in experiment [3] was “inactive”.

For the compound `CNC(=O)[C@H]1O[C@@H](n2cnc3c(NCc4ccc(N)c(I)c4)ncnc32)[C@H](O)[C@@H]1O`, the activity change, negative = thiol reactive in experiment [1] was 20.2% [at 11.5 µM]. Besides, the redox activity (% of DA3003) in experiment [3] was 1.11% [at 11.5 µM].

On to `C[C@H]1[C@H](C)CC[C@]2(C(=O)O)CC[C@]3(C)C(=CC[C@@H]4[C@@]5(C)C[C@@H](O)[C@H](O)[C@@](C)(CO)[C@@H]5CC[C@]43C)[C@H]12`, for which the Potency result in [1], in experiment [2], in [3], in [5] and in experiment [6] was “inactive” throughout. In addition, the compound was called inactive in [4], in experiment [7] and in experiment [8]. For the same compound, in experiment [9], the max response is 2.22%.

For the compound `CC(=O)OC[C@@]12[C@H](O)C[C@@H](C)[C@]3(C[C@@H](c4ccoc4)OC3=O)[C@H]1C[C@H](O)C[C@]21CO1`, the Potency entry in experiment [1] and in [3] was “inactive” throughout.

On to `C/C1=C\C[C@H](O[C@@H]2O[C@H](CO)[C@@H](O)[C@H](O)[C@H]2O)/C(C)=C/[C@H]2OC(=O)[C@H](C)[C@@H]2CC1`, for which the Potency in [1] is 7.33 µM (active). Also, in experiment [3], the Potency result was “inactive”.
